According to ChEMBL document CHEMBL4513137, “CO-ADD screening of University of Manchester (UK) compounds”:
Results with a measured potency or affinity are listed apart.

Tested on: Klebsiella pneumoniae
Details: Concentration 32 ug.mL-1; ASSAY_TEST Inhibition of Bacterial Growth; detection method Absorption (OD600); MEDIA CAMHB; plate type 384well; NBS; CORNING #3640; time 18 hr

| SMILES | Inhibition [%] |
| --- | --- |
| COc1cc([N+](=O)[O-])ccc1-c1c(Nc2ccccc2)cccc1OC | 14.15 |
| O=[N+]([O-])c1ccc(-c2ccccc2Nc2ccccc2)cc1F | 14.23 |
| CN(c1ccccc1)c1ccccc1-c1ccc([N+](=O)[O-])cc1 | 13.85 |
| CC(=O)c1ccc(-c2ccccc2Nc2ccccc2)cc1 | 4.21 |
| O=[N+]([O-])c1ccc(-c2ccccc2Nc2ccccc2)cc1C(F)(F)F | 20.57 |
| c1ccc(Nc2ccccc2-c2ncccn2)cc1 | 8.33 |
| Cc1cccc(C)c1Nc1ccccc1-c1ccccc1[N+](=O)[O-] | 2.08 |
| O=[N+]([O-])c1ccc(-c2ccccc2Nc2ccccc2)cc1 | -3.59 |
| COc1cccc(Nc2ccccc2)c1-c1ccc([N+](=O)[O-])cc1 | -2.96 |
| Clc1cc(Br)cc(Cl)c1-c1ccccc1Nc1ccccc1 | 1.2 |
| O=[N+]([O-])c1ccc(-c2c(Nc3ccccc3)cccc2-c2ccccc2)cc1 | 6.43 |
| O=[N+]([O-])c1ccc(-c2c(Nc3ccccc3)ccc3ccccc23)cc1 | -5.26 |
| COc1ccc(Nc2ccccc2-c2ccc([N+](=O)[O-])cc2)cc1 | 12.08 |
| O=[N+]([O-])c1ccc(-c2cccc3c2[nH]c2ccccc23)cc1 | 2.37 |
| O=[N+]([O-])c1ccc(-c2ccccc2Nc2ccccc2Br)cc1 | 7.18 |
| O=[N+]([O-])c1cc(Cl)c(-c2ccccc2Nc2ccccc2)c(Cl)c1 | -1.39 |
| COc1cc([N+](=O)[O-])ccc1-c1ccccc1Nc1ccccc1 | 18.46 |
| O=[N+]([O-])c1ccc2c3ccccc3n(-c3ccccc3)c2c1 | 5.72 |
| N#Cc1ccc(-c2ccccc2Nc2ccccc2)cc1 | 9.14 |
| CC[C@@H](Nc1ccccc1-c1c(Cl)cc(Br)cc1Cl)c1ccccc1 | 20.15 |
| COc1cccc(Nc2ccccc2)c1-c1c(Cl)cc(Br)cc1Cl | 24.48 |
| Cc1ccccc1Nc1ccccc1-c1ccc([N+](=O)[O-])cc1 | -1.35 |
| O=[N+]([O-])c1ccc(-c2ccccc2N(Cc2ccccc2)c2ccccc2)cc1 | 8.4 |
| COc1cccc(N(C)c2cccc(OC)c2-c2ccc([N+](=O)[O-])cc2C)c1 | 4.9 |
| Cc1cc([N+](=O)[O-])ccc1-c1ccccc1N(C)c1ccccc1 | -15.08 |
| Cc1cc(C)c(Nc2ccccc2-c2ccc([N+](=O)[O-])cc2)c(C)c1 | -16.56 |
| O=[N+]([O-])c1ccc(-c2ccccc2Nc2ccccc2)c(Cl)c1 | 13.74 |
